Compound activity deposited in PubChem by several laboratories.
Mot1-301 SUMO: inhibitors of SUMOylation pathway: yeast Mot1-301 growth rescue; S. cerevisiae Mot1-301 growth rescue, ATP luminescence, 38.5C; percent above DMSO median, 100 means doubled; growth rescue, % at 18.8 µM; 1% of 320,000 active; AID 2716;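 active = every valid replicate shows activation above 250% relative to neutral control wells; inactive = the rest, any valid replicate at or below 250%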
V-ATPase pHluor: yeast V-ATPase proton transport regulation by pHLuorin; S. cerevisiae, pHLuorin cytosolic pH fluorescence; response, % at 10 µM; 0.37% of 350,000 active; AID 504577; in the data active = response mostly above about 7.3%, no sharp cut-off; inactive = mostly below about 5.4%; also: actives read high
AI-2 QS mod: Vibrio harveyi AI-2 quorum sensing modulation | Vibrio harveyi JMH597 AI-2 luminescence/OD600 ratio, 9 h; stronger effect = lower value; strain lacks LuxN and CqsS sensors; 0 = neutral-control median | activity change, % at 7.5 µM | 0.4% of 300,000 active | AID 2094; in the data active = activity change below about -75%, passing the limit was not always enough;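 also: luminescence divided by OD600 gain over 9 h not by final OD600 alone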
Efflux pump mplx: inhibitors of Candida antifungal efflux pumps expressed in yeast; S. cerevisiae Candida pump triplex, Nile Red efflux; inhibition, % at 10 µM; 0.44% of 330,000 active;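 active = plate passing quality check with inhibition over a set limit, or well fluorescence over plate mean plus 4 SD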;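 also: Nile Red retained in pooled yeast measured as flow cytometry median fluorescence; higher means more Nile Red kept so more efflux inhibition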
ATG4B inh: blocks human ATG4B protease cleavage of LC3 substrate | ATG4B cleavage of LC3-PLA2, NBD-HPC fluorescence, 1 h | inhibition, % at 8.33 µM | 0.51% of 340,000 active | AID 504462; in the data active = inhibition above about 40%
Target sequence (Q9Y4P1 whole entry, looked up): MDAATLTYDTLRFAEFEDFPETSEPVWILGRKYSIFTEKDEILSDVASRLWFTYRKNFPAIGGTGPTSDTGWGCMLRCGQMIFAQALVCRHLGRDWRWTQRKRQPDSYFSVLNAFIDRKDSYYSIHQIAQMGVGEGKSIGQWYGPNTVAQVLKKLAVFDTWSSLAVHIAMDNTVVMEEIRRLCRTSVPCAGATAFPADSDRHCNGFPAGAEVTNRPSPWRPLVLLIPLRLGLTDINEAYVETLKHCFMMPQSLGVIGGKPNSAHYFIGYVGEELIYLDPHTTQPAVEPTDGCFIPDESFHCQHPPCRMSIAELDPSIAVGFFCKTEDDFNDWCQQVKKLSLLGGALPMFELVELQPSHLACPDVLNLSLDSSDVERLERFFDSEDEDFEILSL
A number is an active result; 0 = inactive; - = no result shown; + = active, no number. Sampled rows, rich in hits. Any-hit rate of the full collection: about 2.5%.

SMILES	Mot1-301 SUMO	V-ATPase pHluor	AI-2 QS mod	Efflux pump mplx	ATG4B inh
CN(C)c1cccc(C(=O)OCC(=O)Nc2nccs2)c1	0	0	0	0	0
C=CSc1sc(Cl)c(N(CC)CC)c1[N+](=O)[O-]	0	0	0	0	0
Cc1ccc(NC(=O)c2cccc(N3C(=O)C4C5CCC(C5)C4C3=O)c2)c(C)c1 (stereo not given)	+	0	0	0	0
CC(=O)Nc1ccc(NC(=O)COC(=O)CCc2nc3ccccc3s2)cc1	0	0	0	0	0
CCOC(=O)CS(=O)(=O)c1ccccc1	-	0	0	0	0
CSc1cc(-c2ccncc2)nc(-c2ccc(Cl)cc2)c1	0	0	0	0	0
CCCc1cc(=O)oc2cc(C)cc(OCC(=O)NCCCN3CCCC3=O)c12	0	0	0	0	0
CN(C)S(=O)(=O)c1ccc(N2CCCC2)c(C(=O)Nc2ccc(C(N)=O)cc2)c1	261	0	0	0	0
Cc1cccc(NC2=Nc3ccccc3N3C2=Nc2c(c(C)nn2-c2ccccc2)C3c2ccc(O)c(O)c2)c1 (stereo not given)	0	0	0	0	0
Cc1cc([N+](=O)[O-])cnc1NC(C)c1ccccc1 (stereo not given)	330.1	0	0	0	0
CCOC(=O)C1(CC2CCCCO2)CCN(C(=O)Nc2ccccc2CC)CC1 (stereo not given)	0	0	0	0	0
Cc1occc1C(=O)NCc1ccc2c(c1)OCO2	0	0	0	0	0
CCCCn1c(N)c(N(Cc2ccccc2OC)C(=O)C(C)Oc2cccc(Cl)c2)c(=O)[nH]c1=O (stereo not given)	-	0	-	-	-
Cc1cccc(N(CC(=O)NCc2ccc3c(c2)OCO3)C(=O)CCC(=O)Nc2ccccn2)c1	0	0	0	0	0
CCNc1nc(NC(C)C)nc(N(n2cnnc2)S(=O)(=O)c2ccc(C)cc2)n1	0	0	0	0	0
COc1ccccc1CC(=O)Nc1ccccc1C(=O)O	0	0	0	0	0
O=c1c2ccc(Cl)cc2nc(-c2cccc(C(F)(F)F)c2)n1O	0	11	0	0	0
CCOC(=O)N1CCN(S(=O)(=O)N2CCCC(C(=O)NCCc3ccc(OC)c(OC)c3)C2)CC1 (stereo not given)	0	0	0	0	0
O=S(=O)(Nc1ccc(Nc2ccccc2)cc1)c1ccc(F)cc1	0	0	-94.8	0	0
CS(=O)(=O)Nc1ccc(C(=O)Nc2ccccc2C(=O)N2CCCC2)cc1	545	0	0	0	0
O/C=c1\ccc2cccc3nc(C(F)(F)F)nc1c23	0	0	0	3.0	0
CN1CCN(C(c2ccc(Cl)cc2)c2cc(Cl)c3cccnc3c2O)CC1 (stereo not given)	0	0	-122	0	0
O=[N+]([O-])c1ccc(S(=O)(=O)NCC(c2ccc3c(c2)OCO3)N2CCOCC2)cc1 (stereo not given)	-	0	-	-	-
CSCC[C@H](NC(=O)[C@H](Cc1ccccc1)n1c(=O)[nH]c2ccccc2c1=O)C(=O)N1CCC[C@@H]1C(=O)O	735	0	0	0	0
COc1ccc(N(CCC#N)S(=O)(=O)c2cccc3nsnc23)cc1	0	0	0	0	0
SMILES	Mot1-301 SUMO	V-ATPase pHluor	AI-2 QS mod	Efflux pump mplx	ATG4B inh
CCc1ccc(NCc2nc(-c3ccccc3)no2)cc1	0	0	-95.6	0	0
CC(CN1CCOCC1)OC(=O)CCc1ccccc1 (stereo not given)	0	0	0	0	0
CSc1ccc(/C=C(\C(=O)O)c2ccc(S(=O)(=O)N3CCCC3)s2)cc1	0	0	-	0	0
COc1cc(OC)c(C(=O)O/N=C(\N)c2ccccn2)cc1OC	327	0	0	0	0
COc1ccccc1/C=C/C(=O)c1ccccc1	0	0	0	0	0
C/C(=N\NC(=O)C(=O)Nc1cccc(Cl)c1C)c1ccncc1	0	0	0	0	0
COc1ccc(NC(=O)N(C)C[C@H]2Oc3ncc(Br)cc3C(=O)N([C@H](C)CO)C[C@@H]2C)cc1	-	0	-	-	-
O=C1C=CC(=O)N1c1ccc(-c2nc3ccccc3o2)cc1	-	20	-	-	-
CC(=O)c1ccc(S(=O)(=O)NC2CC(=O)N(c3ccc(C)c(C)c3)C2)cc1 (stereo not given)	0	0	0	0	0
Nc1nc(CSc2nc3ccccc3[nH]2)nc(N2CCOCC2)n1	317	0	0	0	0
O=C(Nc1ccc(Oc2cccc(C(F)(F)F)c2)nc1)c1ccco1	342	0	0	0	0
Cc1cc(C)c(SSc2nnnn2-c2ccccc2)c(C)c1	-	0	-	-	-
CCN1CCN(C(c2ccc(C(F)(F)F)cc2)c2ccc3cccnc3c2O)CC1 (stereo not given)	0	0	-119	0	0
O=C(O)CCC(=O)Nc1cccc(C(=O)Nc2cccc(Cl)c2)c1	0	0	0	0	0
Cc1cccc(C(=O)N2CCc3cc(-c4nc(NC(=O)Cn5nnc6ccccc6c5=O)sc4C)ccc32)c1	378.3	-	0	0	-
